The values that follow come from PubChem BioAssay (NCI).

Compounds without any hit were thinned out: in the full panel of roughly 83,000, 20% have a hit.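 For each line, cells grew in 96-well plates with the test compound present at a single concentration for 48 hours.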 A number with no mark means an inactive call. The source made the active and inactive calls. Rule for the calls: active = growth percent below 10; inactive = the rest.

What all share (assay): NCI-60 one-dose screen, 48 h (100 = growth as untreated, 0 = no growth, -100 = all killed)
What all share (settings): 10 µM

Experiment [1] deals with HCT-15 colon.
Experiment [2] concerns HT29 colon.
In experiment [3] the test system is SNB-75 CNS.
Experiment [4] deals with SNB-19 CNS.
In experiment [5] the test system is U251 CNS.
Experiment [6] has as its system PC-3 prostate.
For experiment [7], the system named is SK-MEL-5 melanoma.
The subject of experiment [8] is UACC-62 melanoma.
Experiment [9] deals with LOX IMVI melanoma.
For experiment [10], the system named is SK-MEL-28 melanoma.
In experiment [11] the test system is SK-MEL-2 melanoma.
Experiment [12] relates to SN12C renal.
Experiment [13] has as its system UO-31 renal.
The test system of experiment [14] is TK-10 renal.
Experiment [15] deals with ACHN renal.
The subject of experiment [16] is CAKI-1 renal.
The subject of experiment [17] is A498 renal.
In experiment [18] the test system is CCRF-CEM leukemia.
In experiment [19] the test system is MOLT-4 leukemia.

Turning to `O=c1oc2cc(OS(=O)(=O)C3CC3)ccc2c2c1CCCCCC2`, the growth in experiment [1] was 72.8%; in experiment [2] it was 25.9%; in experiment [3], 98.7%; in [4] it was 88.2%; in experiment [5] it was 79.1%; in experiment [6], 68.7%. In addition, the growth was 37.3% in [7]; 71.3% in experiment [8]; 85.8% in [9]; 93.7% in [10]; 103% in experiment [11]; 82.8% in [12]. The growth is 83.4% in [13]; 121% in experiment [14]; 82.1% in experiment [15]; 79.4% in experiment [16]; 63.8% in experiment [17]; 64.4% in experiment [18]. For the same molecule, the growth in [19] is 65.6%.

With `N#Cc1ncc(-c2cc(F)ccc2F)c(NC2CCCCCC2)n1`, the growth was 82.8% in experiment [1]; 94.7% in [2]; 67.3% in experiment [3]; 64% in experiment [4]; 9.98% (active) in experiment [5]; 60.7% in experiment [6]. Also, the growth in experiment [7] was 84.9%; in experiment [8], 60.9%; in experiment [9], 80.6%; in experiment [10], 80.8%; in [11], 74.9%; in [12], 80.8%. In addition, the growth in experiment [13] is 81.5%; in experiment [14], 101%; in experiment [15], 88.8%; in experiment [16], 88.2%; in experiment [17] it was 58.2%; in experiment [18] it was 81.3%. Further, in experiment [19], the growth is 79.4%.

On to `COc1ccc(-c2cc(=O)n(-c3nc4ccccc4[nH]3)[nH]2)cc1OC`, for which the growth in [1] is 32%; in [2] it was 109%; in experiment [3], 60.2%; in [4], 63.2%; in experiment [5], 45.9%; in experiment [6], 62.5%. For the same molecule, the growth in experiment [7] is 62.7%; in [8] it was 31%; in [9], 61.8%; in [10], 84%; in experiment [11], 51%; in [12], 75%. Moreover, the growth in [13] was 56.1%; in experiment [14], 93.9%; in experiment [15], 57.6%; in experiment [16], 38.7%; in experiment [17], 30.9%; in [18], -4.05% (active). Besides, the growth in [19] was -32% (active).

Regarding `CCOC(=O)Cn1nnc(-c2ccc(OCc3ccccc3F)cc2)n1`, the growth is 88.5% in [1]; 92.4% in [2]; 57.8% in [3]; 93.9% in [4]; 99% in [5]; 89% in experiment [6]. Further, the growth was 91.5% in experiment [7]; 81.4% in [8]; 85.2% in experiment [9]; 72.9% in experiment [10]; 100% in [11]; 98.2% in experiment [12]. For the same molecule, the growth was 58% in [13]; 105% in [14]; 84.6% in experiment [15]; 76.5% in experiment [16]; 40.9% in experiment [17]; 92.4% in [18]. Besides, the growth in experiment [19] was 90%.

In the case of `C#C[C@]1(O)CC[C@H]2[C@@H]3CC[C@H]4CC(F)(F)CC[C@]4(C)[C@H]3CC[C@@]21C`, the growth in [1] is 94.6%; in experiment [2], 64.1%; in experiment [3], 70.5%; in experiment [4], 80.3%; in [5], 73.3%; in experiment [6], 70.7%. Further, the growth in experiment [7] was 94.3%; in experiment [8], 78.8%; in experiment [9], 89.1%; in experiment [10], 74.4%; in experiment [11] it was 115%; in experiment [12], 87.4%. The growth in experiment [13] is 102%; in experiment [14], 97.7%; in experiment [15] it was 89.3%; in experiment [16] it was 84.6%; in experiment [17] it was 41.1%; in [18] it was 74.7%. In addition, the growth in experiment [19] was 95.7%.

Regarding `O=C(OCc1ncc(-c2ccc(C(F)(F)F)cc2)c(NC2CCCCCC2)n1)c1c(F)c(F)c(F)c(F)c1F`, the growth in [1] is 89.3%; in experiment [2] it was 43.1%; in experiment [3], 76.1%; in experiment [4], 73.8%; in experiment [5], 46.8%; in experiment [6], 28.6%. Besides, the growth in experiment [7] is 36.4%; in experiment [8], 36.6%; in experiment [9], 57.5%; in experiment [10] it was 47.4%; in [11], 54.6%; in experiment [12], 54.1%. For the same molecule, the growth in experiment [13] was 28.3%; in [14] it was 63.2%; in [15], 27.8%; in experiment [16], 89.6%; in experiment [17] it was 102%; in experiment [18], 15.7%. For the same molecule, the growth in experiment [19] is 79.1%.

For the molecule `O=C(NCCCl)c1cc(Cl)cc(Cl)c1`, the growth in experiment [1] was 97.1%; in experiment [2] it was 107%; in [3], 76.8%; in [4] it was 108%; in experiment [5], 98.7%; in experiment [6], 93.2%. In addition, the growth is 101% in experiment [7]; 94.9% in experiment [8]; 102% in experiment [9]; 103% in experiment [10]; 117% in experiment [11]; 97% in experiment [12]. Further, the growth in [13] is 84%; in [14] it was 117%; in experiment [15], 107%; in experiment [16], 96.8%; in [17] it was 80.9%; in experiment [18] it was 97.2%. Also, in experiment [19], the growth is 105%.

In the case of `Brc1ccc(-c2cn3ccnc3c(-c3ccc(Br)cc3)n2)cc1`, the growth in experiment [1] was 21.6%; in [2], 9.88% (active); in experiment [3], 35.6%; in [4], 75.8%; in [5], 39.2%; in experiment [6] it was 66.3%. Besides, the growth is 46.3% in [7]; 43.6% in [8]; 43.2% in experiment [9]; 62.2% in [10]; 30.8% in experiment [11]; 53.7% in experiment [12]. Further, the growth was 41.6% in [13]; 84.2% in [14]; 54.6% in experiment [15]; 39.6% in experiment [16]; 35.9% in experiment [17]; 44.8% in [18]. In [19], the growth was 30.4%.

As for `COc1cc(OC)cc(N2CCN(C(=O)Nc3nc4cc(F)ccc4nc3OC)CC2)c1`, the growth in experiment [1] is 7.06% (active); in experiment [2], 3.96% (active); in experiment [3], 27.9%; in [4], 28.7%; in [5], 17.5%; in experiment [6], 22.4%. The growth in [7] is -42.2% (active); in experiment [8] it was 47.9%; in [9], 23.6%; in experiment [10], 77.1%; in [11], 42.1%; in experiment [12] it was 29.6%. Further, the growth in experiment [13] was 34.5%; in [14], 47.5%; in [15], 30.2%; in experiment [16], 29.7%; in experiment [17] it was -8.09% (active); in [18], 14.7%. In addition, the growth in experiment [19] is 8.4% (active).

For `CCC(O)c1ccc(Br)cc1NC(=O)c1cccc(Cl)c1` (stereo not given), the growth is 28.5% in [1]; 83.7% in experiment [2]; 38.8% in [3]; 21.2% in experiment [4]; 11.7% in [5]; 34.2% in experiment [6]. The growth in [7] is 10.7%; in experiment [8] it was -27.5% (active); in experiment [9] it was 0.289% (active); in [10] it was 29.3%; in experiment [11], 34%; in [12], 18.7%. For the same molecule, the growth in [13] is -11.6% (active); in experiment [14], 41.9%; in [15], 15.6%; in [16] it was 7.99% (active); in experiment [17], 25.3%; in [18], 6.46% (active). In addition, the growth in experiment [19] is 10.1%.
